A selection: hits, their analogues and other compounds. The true share with any hit is near 5.8%.
KB-3-1 cytotox – kills parental KB-3-1 adenocarcinoma cells. KB-3-1 viability, CellTiter-Glo ATP luminescence, 72 h. Potency, µM (series often up to 46.1 µM), hits mostly cytotoxic. 400,000 tested, 1.4% active. AID 1347075; further: on the % scale 0 is the no-effect control and ±100 the full control effect; nearly all actives have a fitted effect of over 60% in size
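Luminescent ATP read-out (CellTiter-Glo) measures survival of drug-naive KB-3-1 cells after 72 h compound exposure at 37 °C. Titration series was screened from lowest to highest concentration, with DMSO vehicle plates as background controls.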
KB-V1 cytotox – KB-V1 MDR subline cytotoxicity. KB-V1 MDR cells viability, CellTiter-Glo, 72 h. Potency, µM (top dose mostly 46.1 µM), actives largely listed as cytotoxic. 400,000 tested, 3.4% active. AID 1347076; further: on the % scale 0 is the no-effect control and ±100 the full control effect; nearly all actives have a fitted effect of over 60% in size
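Compound-treated KB-V1 multidrug-resistant cells, 72 h, 37 degrees C; viability by CellTiter-Glo. Fitted qHTS curves give the values.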
PINK1 modulator – PINK1 expression modulation; 410,000 tested, 0.2% active; AID 624263; PINK1 immunofluorescence, high-content cytometry, 24 h; Potency, µM (highest dose often 76.6 µM), for inactives: at the top dose activation (PINK1 increase), most hits filed as activators; active means well fitted activation curve with a large enough effect; inconclusive means small, poorly fitted or top-dose-only effect; cell line not stated here; further: % of control where 0% means no effect; nearly all actives have a fitted effect of over 65% in size
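Cells are seeded, rested 12 hours, then given compound at five concentrations or DMSO for 24 hours. After fixation, blocking and antibody staining, PINK1 amount and mitochondrial localization are scored; CCCP serves as control.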
MCF10A rerep – inducers of DNA re-replication in MCF 10A breast cells; MCF 10A DNA re-replication, Hoechst nuclear intensity, 48 h; Potency, µM (doses to about 46.1 µM), for the others: top-dose activity, positive = re-replication, hits mostly activators; 350,000 tested, 2.9% active; further: % of control where 0% means no effect; nearly all actives have a fitted effect of over 50% in size
SW480 rereplic – induces DNA re-replication in SW480 colon adenocarcinoma cells | Potency, µM (series often up to 46.1 µM), for the others: at the top dose re-replication activation, most hits filed as activators | SW480 DNA re-replication, Hoechst DNA content imaging, 48 h | AID 624297 | 340,000 tested, 1.8% active; further: % of control where 0% means no effect; nearly all actives have a fitted effect of over 55% in size
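Hoechst fluorescence of nuclei (405 nm excitation, 500-530 nm emission) measured by plate-scanning imager after 48 hr compound exposure at 37 C; re-replication scored as increased number of nuclei with elevated intensity.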
ALOX12 inh – ALOX12 (human) lipoxygenase inhibition. P18054. purified 12hLO, xylenol orange hydroperoxide absorbance. Potency, µM (series often up to 108 µM), for inactives: at the highest dose activity change, negative = inhibition, actives largely listed as inhibitors. 580,000 tested, 1.1% active. AID 1671190; further: on the % scale 0 is the no-effect control and ±100 the full control effect
Target sequence (P18054 whole entry, looked up): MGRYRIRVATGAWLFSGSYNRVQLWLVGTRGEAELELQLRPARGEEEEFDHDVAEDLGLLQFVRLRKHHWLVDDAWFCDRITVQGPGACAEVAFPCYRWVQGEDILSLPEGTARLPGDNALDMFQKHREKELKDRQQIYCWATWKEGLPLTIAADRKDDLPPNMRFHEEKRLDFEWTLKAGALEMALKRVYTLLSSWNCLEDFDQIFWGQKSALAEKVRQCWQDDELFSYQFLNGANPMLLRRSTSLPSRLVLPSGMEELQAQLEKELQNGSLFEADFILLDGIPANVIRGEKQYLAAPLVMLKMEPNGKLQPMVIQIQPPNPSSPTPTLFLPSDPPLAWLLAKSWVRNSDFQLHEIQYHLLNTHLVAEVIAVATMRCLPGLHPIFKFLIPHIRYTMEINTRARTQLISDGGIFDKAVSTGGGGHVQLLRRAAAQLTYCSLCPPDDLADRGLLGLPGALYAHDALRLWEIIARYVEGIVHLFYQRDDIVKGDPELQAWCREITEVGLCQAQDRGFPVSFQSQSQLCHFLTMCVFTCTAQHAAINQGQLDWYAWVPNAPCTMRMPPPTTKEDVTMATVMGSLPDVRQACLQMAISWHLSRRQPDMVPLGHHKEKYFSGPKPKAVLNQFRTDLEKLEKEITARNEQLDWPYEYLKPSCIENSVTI
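Purified human 12hLO (150 nM final) in 25 mM Hepes, 0.01% Triton X-100, pH 7.0 was preincubated 15 min at room temperature with compound. Then 40 uM arachidonic acid was added, 30 min. Hydroperoxide was read by Fe-XO absorbance ratio 573/405 nm.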
The depositor's hits bear a star; i = inactive; ? = inconclusive; . = no result given; [ ] = dose if it differs, or a comment. Unless noted, the call rests on the fitted dose curve; in most records, active means well fitted curve in the direction sought with a large enough effect; inconclusive means small, poorly fitted or top-dose-only effect, or another doubt; inactive means no such curve, though single readings can be large; an effect the other way counts as inactive or inconclusive. Potency means the concentration at half of the fitted maximal effect.

SMILES	KB-3-1 cytotox	KB-V1 cytotox	PINK1 modulator	MCF10A rerep	SW480 rereplic	ALOX12 inh
Cc1cccc(NC(=O)/C(C#N)=C\c2ccc(C(=O)O)cc2)c1	i	i	-1%	7%	1%	-17%
CCOC(=O)N1CCN(Cc2cc(=O)oc3cc(C)ccc23)CC1	.	.	.	.	.	2%
Oc1ccc2ccccc2c1CN1CCOCC1	i	i	1%	-6%	-7%	7.1µM*
CC(C)OCc1cccc(CNC(=O)CNC(=O)C2CCCC2)c1	.	.	.	.	.	10%
COc1ccccc1-c1cn(-c2ccccc2)c(=S)[nH]1	?	?	1%	3%	?	0%
CCC1c2nccn2CCCN1C(=O)CCc1ccc(OC)c(OC)c1 (stereo unspecified)	.	.	.	.	.	3%
O=C(Nc1ccc2[nH]cc(C(C(=O)O)N3CCCC3)c2c1)c1ccccc1 (stereo unspecified)	.	.	.	.	.	-22%
O=C1Nc2ccccc2/C1=C/c1cnc(-c2ccccc2)[nH]1	i	i	45µM*	-3%	-22%	-19%
CCc1n[nH]c(=S)n1/N=C/C(C)=C\c1ccccc1	?	7.3µM*	0%	15%	0%	?
CCCCn1c(NC(=O)CC)c(C#N)c2nc3ccccc3nc21	i	i	-1%	8%	-5%	0%
O=C(c1ccc2ncsc2c1)N(Cc1ccccc1)Cc1ccco1	.	.	.	.	.	-16%
CC1(C)Cc2c(sc(NC(=O)COc3ccc(Cl)cc3Cl)c2C(N)=O)C(C)(C)N1	i	i	4%	23µM*	?	?
COc1ccc(Nc2nc(N)c(C(=O)c3ccc(OC)cc3)s2)cc1	1.3µM*	?	-1%	?	4.1µM*	109%
CCOc1cccc(C(=O)Nc2cccc(-c3nnc(-c4ccccc4)o3)c2)c1	i	i	.	?	?	-6%
Cc1ccc2nc(Nc3nc(C(C)C)cc(=O)[nH]3)nc(C)c2c1	.	.	.	.	.	12%
Cc1noc2ncnc(Sc3ccc(Cl)cc3)c12	?	i	2%	12µM*	?	2%
CCOc1cc(C(=S)N2CCCCC2)ccc1OS(=O)(=O)c1ccc(Br)cc1	?	4.1µM*	1%[38.3 µM]	?	8%	-20%
CCCN1CCN(c2cc(C(=O)O)c3cc(NC(=O)C(C)C)ccc3n2)CC1	.	.	.	.	.	11µM*
C=CCN1C(=O)/C(=C\c2ccc(OC(=O)c3ccco3)c(OC)c2)SC1=S	i	i	-2%	1%	-5%	-15%
CCN(CC(=O)Nc1c(F)cccc1F)C(=O)c1ccc(S(=O)(=O)N2CCCCCC2)cc1	i	?	0%	2%	-5%	2%
CCCCCC(=O)Nc1nc2ccccc2[nH]1	23µM*	?	?	21%	?	0%
O=C1C=C(Nc2ccc(Cl)cc2Cl)CC(c2ccco2)C1 (stereo unspecified)	6.5µM*	7.3µM*	1%	?	16µM*	?
COc1ccc(/C=N/NC(=S)N[C@H]2CC3CCC2C3)cc1 (stereo partly specified)	i	i	4%	-4%	-60%	10µM*
COc1ccc(-c2cn(-c3ccc(C)c(Cl)c3)c(=S)[nH]2)cc1OC	16µM*	i	5%	13%	-1%	?
Cc1ccc(NC(=O)CN2C(=O)C(C)Oc3ccccc32)nc1 (stereo unspecified)	i	15µM*	-1%[38.3 µM]	2%	-4%	13%
SMILES	KB-3-1 cytotox	KB-V1 cytotox	PINK1 modulator	MCF10A rerep	SW480 rereplic	ALOX12 inh
Nc1nonc1-c1nc2ccccc2n1CC(=O)N/N=C\c1ccc(-c2ccc(Cl)cc2)o1	?	?	7%	8.9µM*	?	-26%
CC(C)NC(=O)CCn1cnc2sc3c(c2c1=O)CCCC3	.	.	.	.	.	-5%
CC(=O)C1=C(O)C(CSCc2ccccc2)N(C)C1=O (stereo unspecified)	i	21µM*	-4%	5%	0%	10µM*
Cc1cc(NCc2ccccc2)n2ncc(-c3ccccc3)c2n1	?	i	5%	18µM*	?	2%
CCn1c(N2CCN(Cc3cc(C)ccc3C)CC2)nc2c1c(=O)[nH]c(=O)n2C	.	.	.	.	.	-1%
O=C(Nc1cccc([N+](=O)[O-])c1)Nc1ccc2c(c1)CCC2	?	23µM*	?	16%	28%	-19%
NC(=O)COC(=O)c1cccc2c1-c1ccccc1C2=O	i	?	1%	-5%	-12%	-7%
CN1CCN(Cc2cc(Cl)c3cccnc3c2OC(=O)c2cccs2)CC1	?	5.8µM*	-3%	?	?	7%
CC(=O)N1CC2(CCCN(Cc3ccccn3)C2)Cc2ccccc21 (stereo unspecified)	.	.	.	.	.	0%[6.33 µM]
O=C(Nc1cccc(N2C(=O)C=CC2=O)c1)c1cccs1	.	.	.	.	.	35µM*
Cc1cc(C(=O)COC(=O)c2n[nH]c3ccccc23)c(C)n1C	i	i	2%	2%	-20%	0%
O=C(Nc1nccs1)C1CC(=O)N(Cc2ccccn2)C1 (stereo unspecified)	.	.	.	.	.	-4%
COc1cc(CNC(=O)c2nccnc2N)ccc1OCc1ccncc1	.	.	.	.	.	-45%
COc1ccc(/C=C2\Sc3ccc(C(=O)NCC4CCCO4)cc3N(C)C2=O)cc1 (stereo unspecified)	i	i	-1%	23µM*	23µM*	-10%
CCc1ccc2[nH]c(=O)c(C(c3nnnn3CC3CCCO3)N3CCCc4ccccc43)cc2c1 (stereo unspecified)	i	?	-4%[38.3 µM]	?	?	-14%
COCCOC(=O)c1c(C)oc2ccc(NS(=O)(=O)c3ccc(C(=O)O)cc3)cc12	i	i	1%	-3%	-4%	-4%
O=C(CCNS(=O)(=O)c1ccc(OC(F)(F)F)cc1)N1CCN(C/C=C/c2ccccc2)CC1	?	6.5µM*	0%	?	2%	-25%
COc1ccc(C(NC(=O)c2cccnc2)c2cc(Cl)c3cccnc3c2O)cc1OC (stereo unspecified)	?	6.5µM*	3%	13µM*	?	-16%
COc1ccc(C(=O)NC(Cc2ccccc2)c2ccc3c(c2)OCCCO3)cc1 (stereo unspecified)	i	i	5%[38.3 µM]	-19%	4%	14%
COC(=O)C1CCN(c2ccc([N+](=O)[O-])cc2[N+](=O)[O-])CC1	i	16µM*	-3%	-7%	-89%	-25%
Cc1ccc(C(=O)N(C)CC(=O)Nc2ccc(Cl)c(C(F)(F)F)c2)cc1S(=O)(=O)N1CCCCC1	?	?	?	21µM*	?	1%
Oc1ccc(Nc2nc3ccccc3nc2Nc2ccc(O)cc2)cc1	i	?	0%	1.5µM*	4.6µM*	.
O=C(NC(Cc1ccccc1)c1ccc2c(c1)OCCCO2)c1ccccc1F (stereo unspecified)	i	16µM*	-1%[38.3 µM]	4%	2%	23%
CN(C)C(=O)COC(=O)c1cccc(S(=O)(=O)Nc2ccc(OCc3ccccc3)cc2)c1	?	i	2%	13%	1%	-41%
Cc1ccc(CCC(=O)Nc2cccc3cccnc23)c(C)c1	.	.	.	.	.	8%
